# Compound activity as filed in PubChem BioAssay.
# RE007 growth inh = less growth of the S. pombe RE007 Vpr strain; Potency, µM (titrated, usually from 92.2 µM), actives largely listed as inhibitors; hit rate 0.21% among 360,000; S. pombe RE007 Vpr strain, BacTiter-Glo ATP luminescence, 24 h; AID 651644; active = well fitted falling curve with a large enough effect; inconclusive = small, poorly fitted or top-dose-only effect; inactive = no such curve, though single readings can be large or run the other way; note: nearly all actives have a fitted effect of over 50% in size
#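 Fission yeast strain RE007, carrying one chromosomally integrated HIV-1 vpr copy, was seeded at OD 0.01 in PMG+AL medium with 23 nL pinned compound. After 24 h at 30 °C and 99% humidity, viability was read by BacTiter-Glo luminescence.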
# CHX counter = counter-screen hit for Shiga toxin inhibitors, cycloheximide; cell reporter, cycloheximide protein synthesis inhibition counterscreen; max response, %; hit rate 12% among 300,000; AID 2314; in the data active = max response mostly above about 13%, no sharp cut-off; inactive = mostly below about 14%; note: read at 38.3 µM for the half of the compounds with a filed dose
# LmPK inh = inhibitors of Leishmania mexicana pyruvate kinase; Q27686; purified LmPK, Kinase-Glo ATP luminescence, 1 h; Potency, µM (top dose mostly 57.5 µM), hits mostly inhibitors; hit rate 0.37% among 290,000; AID 1721
#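 Screened at intermediate enzyme activity to detect both inhibitors and activators: LmPK at 0.1 nM, with a 0.5 nM enzyme column as activation reference. PEP 0.5 mM, ADP 0.1 mM; ATP detected by luminescence after 1 h.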
# Tb PYK inh = inhibitors of Trypanosoma brucei pyruvate kinase. Potency, µM (highest dose often 76.8 µM), hits mostly inhibitors. hit rate 0.12% among 410,000. TbPYK enzyme, Kinase-Glo Plus ATP luminescence, 45 min; note: nearly all actives have a fitted effect of over 50% in size
#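 Glycolytic pyruvate kinase of T. brucei was incubated with substrate, test compound and 130 uM ADP for 45 minutes at room temperature. Luminescent Kinase-Glo Plus signal was measured after 10 minutes.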
# FBPA Giardia inh = inhibitors of Giardia lamblia fructose-1,6-bisphosphate aldolase | A8B2U2 | purified Giardia FBPA | Potency, µM (titrated, usually from 59.6 µM), actives largely listed as inhibitors | hit rate 0.71% among 290,000; note: nearly all actives have a fitted effect of over 55% in size
# Target sequence (A8B2U2 whole entry, looked up): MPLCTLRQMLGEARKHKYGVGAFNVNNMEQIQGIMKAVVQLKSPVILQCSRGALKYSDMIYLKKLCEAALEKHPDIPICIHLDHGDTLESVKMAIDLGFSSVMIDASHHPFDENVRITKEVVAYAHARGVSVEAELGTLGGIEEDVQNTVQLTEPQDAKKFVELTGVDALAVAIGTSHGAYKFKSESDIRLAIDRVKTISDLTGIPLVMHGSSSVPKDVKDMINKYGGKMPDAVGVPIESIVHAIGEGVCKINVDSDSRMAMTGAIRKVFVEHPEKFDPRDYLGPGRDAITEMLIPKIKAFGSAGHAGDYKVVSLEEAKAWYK
#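 40 nM FBPA preincubated 10 min at RT with compound (up to 57.5 uM final), then substrate plus GAPDH/TPI/NAD/arsenate coupling and diaphorase/resazurin added. Fluorescence read after 20 min at RT, 525/598 nm.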
# Shiga toxin inh = Shiga toxin inhibition | AID 2315 | Vero cells, Shiga toxin protein synthesis inhibition reporter | hit rate 9.2% among 290,000 | inhibition, % at 38.7 µM; in the data active = inhibition mostly above about 28%, no sharp cut-off; inactive = mostly below about 43%
# Hits are given with their value; n = inactive; u = inconclusive; x = not tested or not shown; [ ] = remark or other dose. The entries come from a sample that favours hits as a whole. Unless noted, calls come from the whole dose curve; as a rule, active = well fitted curve in the direction sought with a large enough effect; inconclusive = small, poorly fitted or top-dose-only effect, or another doubt; inactive = no such curve, though single readings can be large; an effect the other way counts as inactive or inconclusive.
SMILES,RE007 growth inh,CHX counter,LmPK inh,Tb PYK inh,FBPA Giardia inh,Shiga toxin inh
O=C(Cn1ncc2c1-c1ccccc1OC2)N1CCN(c2ccccc2)CC1,x,x,x,n,x,x
Cc1nc2ccccc2nc(C)c1=NOCC(=O)N(c1ccccc1)C(C)C,n,61.1,n,n,n,115.6
Cc1ccc2nc(NC(=O)c3cccn(Cc4ccc(Cl)cc4)c3=O)sc2c1,x,x,x,n,x,x
Cc1ccc(C)c(NC(=O)C[n+]2ccccc2)c1,n,n,n,n,n,n
COc1ccc(-c2cn3cccnc3n2)cc1Br,n,14.9,n,n,n,98.9
Clc1cccc(Cl)c1Cn1nnc(N2CCCC2)n1,n,23,n,n,n,86
O=C(Nc1ccc(N2CCOCC2)cc1)c1c(F)cccc1Cl,n,n,n,n,n,n
CCOc1ccccc1C(=O)Nc1cccc2ccccc12,n,n,n,n,n,n
COc1ccccc1-c1nnc(NC(C)=O)s1,n,38.3,n,n,n,49.1
CCc1ccc(NC(=O)[C@H](NC(=O)[C@@H]2Cc3ccccc3CN2)c2ccccc2)cc1,n,28,n,n,x,n
CCCCOC(=O)c1ccc(NC(=O)c2cc(Cl)ccc2OC)cc1,n,n,n,n,n,n
O=C(Nc1ccccc1C(=O)O)c1cc(S(=O)(=O)Nc2ccccc2)ccc1Cl,n,n,n,n,n,x
Cc1ccc(OC(C)C(=O)Nc2nonc2-c2ccc(Br)cc2)cc1C (configuration not stated),x,x,x,n,x,x
CCc1nc2ccc(C(=O)N(CC)CCN(C)C)cn2c1N(C)Cc1nccs1,n,x,x,n,x,x
O=C(COC(=O)c1ccc2c(c1)OCCO2)Nc1ccc(F)cc1F,n,x,x,n,x,x
COC(=O)c1ccc(C(=O)Nc2ccc3c(c2)C(=O)NC3=O)cc1,n,n,n,n,n,n
Cc1ccc(C(=O)/C=C/c2ccc(-c3ccccc3[N+](=O)[O-])o2)cc1,n,n,n,n,u,n
Brc1ccc2nc(N3CCN(c4ccccc4)CC3)sc2c1,n,47,n[11.5 µM],n,n,156
CCOC(=O)CN(C(=O)CSc1nnc(CNc2ccc(F)cc2)o1)c1ccccc1,n,21.9,n,n,n,n
CCCCNC(=S)Nc1ccc([N+](=O)[O-])cc1,n,n,n,n,n,n
COc1ccc(C2=CC(c3ccc(F)cc3)n3ncc(C(=O)Nc4ccc(C)cc4)c3N2)cc1 (configuration not stated),x,x,x,n,x,x
CCOC(=O)c1c(Nc2ccc(C)c(C)c2)nnc(-c2ccccc2)c1-c1ccccc1,x,x,x,n,x,x
Cc1nc(-c2ccc(C(=O)Nc3ccc(F)cc3)cc2)cs1,n,35.3,u,n,n,75.2
O=C(Nc1ccccc1C(=O)Nc1ccccc1)c1ccccc1F,n,n,n,n,n,n
CC(=O)c1ccc(S(=O)(=O)Oc2ccc(-c3ccc(C(=O)O)cc3)cc2)cc1,n,n,n,n,n,n
SMILES,RE007 growth inh,CHX counter,LmPK inh,Tb PYK inh,FBPA Giardia inh,Shiga toxin inh
CC(C)CSC1=NSC2=NC(=O)/C(=C\c3coc4ccccc4c3=O)C(=N)N12,n,27,n,n,n,71
CCOC(=O)c1c(NC(=O)Nc2ccc(F)cc2)sc(C(=O)N(C)C)c1C,x,x,x,n,x,x
COc1ccc(-c2cc(C(=O)Nc3cc(C)ccc3O)no2)cc1,n,14.0,n,n,n,n
COc1cc(/C=N/n2cnnc2)ccc1OCc1ccccc1,n,22,n,n,x,n
CCCn1c(COc2ccccc2)nc2ccccc21,n,8.3,n,n,n,n
CCc1ccc(-c2nnn(CCC(=O)OC)n2)cc1,n,19,n,n,n,n
CCCCn1c(=O)c(C(=O)Nc2ccccc2S(N)(=O)=O)c(O)c2ccccc21,n,n,n,n,n,n
CCOC(=O)c1c(Nc2ccc(O)cc2)nnc(-c2ccccc2)c1-c1ccccc1,x,x,x,n,x,x
Cc1[nH]c2ccccc2c1N=Nc1ccccc1C(=O)O,n,17,n,n,n,48
CC1(c2ccncc2)Nc2ccccc2-c2nc3ccccc3n21 (configuration not stated),n,16,n,n,n,n
Cc1c(C(=O)N(C)C(C)c2ccncn2)oc2c(F)cccc12 (configuration not stated),n,n,n,n,x,n
c1ccc(-n2ncc3c2ncn2nc(-c4ccco4)nc32)cc1,n,38,n,n,n,46
CN(C)c1ccc(/C=N/n2cnn(Cc3ccccc3Cl)c2=S)cc1,n,38,n,n,n,97
COc1cccc(C(=O)Nc2nnc(S(=O)(=O)N3CCCc4ccccc43)s2)c1,x,x,x,n,x,x
COc1ccc(C(=O)N/C(=C\c2ccc3c(c2)OCO3)C(=O)Nc2ccc(C(=O)O)cc2)cc1,n,n,n,n,n,n
N#Cc1cc2c([nH]c1=S)CCCC2,n,32.8,n,5.62µM,n,50.5
CCc1cccc(NC(=O)CN2C(=O)COc3ccc(S(=O)(=O)Nc4ccccc4)cc32)c1,x,x,x,n,x,x
COc1ccc2cc(C(=O)N/N=C/c3sc4ccccc4c3O)ccc2c1,n,52,n,n,u,111
O=C(CSc1ccc(Br)cc1)Nc1ccc(N2CCOCC2)cc1,n,x,x,n,x,x
COc1ccc(-c2nc3c4ccccc4[nH]c(=O)n3n2)cc1,n,24,n,n,n,55
CCc1c(C)sc(NC(=S)Nc2cccnc2)c1C(=O)OC,n,n,n,n,u,22
COc1ccc(C(=O)N/N=C(\c2ccccc2)c2ccccn2)cc1,x,n,n,n,n,53.4
CC(=O)c1ccc(NC(=O)CSc2ccc(-c3sc(C)nc3C)nn2)cc1,n,13,n,n,x,n
CC(=O)Nc1ccccc1NC(=O)c1ccc2c(c1)OCO2,n,x,x,n,x,x
COc1ccc(-n2c(C)nc3cc(C(=O)NC4CCCC4)ccc32)cc1,x,x,x,n,x,x
SMILES,RE007 growth inh,CHX counter,LmPK inh,Tb PYK inh,FBPA Giardia inh,Shiga toxin inh
Cc1ccc(C(=O)Nc2cccc(C(=O)NCc3ccco3)c2)cc1,n,19,n,n,n,35
Clc1cccc(/C=N\Nc2nccs2)c1,n,20.0,n,n,n,n
COc1ccc(S(=O)(=O)NCc2ccco2)cc1-c1nnc2c3ccccc3c(C)nn12,n,39.7,n,n,n,n
Cc1ccc(/C(=C\CN2CCCC2)c2cccc(/C=C/C(=O)O)n2)cc1,x,x,x,n,x,x
Cn1nc(-c2ccccc2F)c2cc(C(=O)N3CCN(c4ccccc4F)CC3)sc21,x,x,x,n,x,x
O=C(c1cccc(C(F)(F)F)c1)C1CCCN(C(=O)CCc2cnccn2)C1 (configuration not stated),n,n,n,n,n,n
O=C(Nc1sc2c(c1C(=O)NCc1ccco1)CCCC2)c1cc(=O)c2ccccc2o1,x,x,x,n,x,x
COC(=O)c1ccc(CSCC(=O)Nc2cc(OC)cc(OC)c2)o1,n,n,n,n,n,n
Oc1ccccc1/C=N/NC(=S)NC1CC2CCC1C2 (configuration not stated),u,32,n,n,n,45
O=C(Nc1ccc(C(F)(F)F)cc1)OC1CN2CCC1CC2 (configuration not stated),n,32,n,n,n,55
CC[C@]12c3[nH]c4ccccc4c3CCN1C(=O)C(CC(=O)NCCCN(C)C)C[C@@H]2C(=O)N1CCN(C(=O)c2ccco2)CC1 (some centres not stated),n,x,x,n,x,x
Cc1ccc(NCC(=O)N/N=C/c2ccc(-c3cccc(C(F)(F)F)c3)o2)cc1,n,n,n,n,n,n
O=C(CSc1nnc(-c2ccc(F)cc2)o1)Nc1ccc(S(=O)(=O)N2CCCC2)cc1,n,20,n,n,n,n
O=C(Nc1nc2ccccc2s1)c1cc(-c2ccco2)nc2ccccc12,n,50,n,n,n,60
O=C(c1cccc(Br)c1)c1coc2ccc(O)cc12,n,x,x,n,x,x
